Screening data deposited in PubChem BioAssay by National Center for Advancing Translational Sciences (NCATS).
This excerpt belongs to a sample that is enriched for hits.
GRP78 ERSR act – inducers of ER stress response in human glioma cells; U87-MG GRP78 promoter luciferase reporter, 16 h; Potency, µM, without a hit: top-dose activation, hits mostly activators; hit rate 0.02% among 420,000; AID 602332; note: series mostly up to about 76 µM; % of control where 0% means no effect; nearly all actives have a fitted effect of over 35% in size
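Stably transfected U87-MG glioma cells carrying a GRP78-based luciferase sensor; 16 h compound incubation. Luminescence end-point read 10 min after Bright-Glo addition at room temperature.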
VDR inhibitor – vitamin D3 receptor (human) inhibition | Potency, µM, inactives show max response, negative = inhibition, most hits filed as inhibitors | hit rate 0.93% among 400,000 | P11473 | VDR-SRC2-3 peptide fluorescence polarization, 2 h; note: % is set by controls: 0 for no effect and ±100 for the full control effect
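Compounds are added to VDR with labelled SRC2-3 coactivator peptide and held 2 h at room temperature. Inhibition of the VDR–peptide interaction is then read as a change in fluorescence polarization.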
G9a block – G9a (human) methyltransferase inhibition | hit rate 8.8% among 350,000 | Q96KQ7 | AID 504332 | G9a H3K9 monomethylation, AlphaScreen, 2 h | Potency, µM (highest dose often 102 µM), inactives show top-dose activity, negative = inhibition, hits mostly inhibitors; note: % is set by controls: 0 for no effect and ±100 for the full control effect; nearly all actives have a fitted effect of over 75% in size
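Using a bead-based AlphaScreen, monomethylated H3K9 product from 2 h room-temperature reactions (G9a 20 nM, peptide 500 nM, SAM 20 uM) was detected with 0.5 ug/mL rabbit anti-H3K9me1 antibody.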
Sfp PPTase inh – inhibitors of Bacillus subtilis Sfp phosphopantetheinyl transferase; AID 1490; Q9F4F7; hit rate 3.5% among 310,000; Biochemical Sfp PPTase activity, qHTS; Potency, µM, for the others: largest response in the series, negative = inhibition, most hits filed as inhibitors;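 note: the enzyme is Sfp with the accession as filed and its product quenches rhodamine fluorescence; 0% = enzyme reaction without inhibitor and -100% = no enzyme wells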
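Step 1, compound plus 15 nM Sfp-PPTase, 15 min, room temperature. Step 2, add rhodamine-CoA (5 uM) and BHQ-2-YbbR (12.5 uM). Step 3, read 525/598 nm fluorescence at 0 and 30 min.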
12-LOX inh – ALOX12 (human) lipoxygenase inhibition | hit rate 1.1% among 580,000 | P18054 | Potency, µM (series often up to 108 µM), without a hit: top-dose activity change, negative = inhibition, actives largely listed as inhibitors | purified 12hLO, xylenol orange hydroperoxide absorbance | AID 1671190; note: % is set by controls: 0 for no effect and ±100 for the full control effect
Target sequence (P18054 whole entry, looked up): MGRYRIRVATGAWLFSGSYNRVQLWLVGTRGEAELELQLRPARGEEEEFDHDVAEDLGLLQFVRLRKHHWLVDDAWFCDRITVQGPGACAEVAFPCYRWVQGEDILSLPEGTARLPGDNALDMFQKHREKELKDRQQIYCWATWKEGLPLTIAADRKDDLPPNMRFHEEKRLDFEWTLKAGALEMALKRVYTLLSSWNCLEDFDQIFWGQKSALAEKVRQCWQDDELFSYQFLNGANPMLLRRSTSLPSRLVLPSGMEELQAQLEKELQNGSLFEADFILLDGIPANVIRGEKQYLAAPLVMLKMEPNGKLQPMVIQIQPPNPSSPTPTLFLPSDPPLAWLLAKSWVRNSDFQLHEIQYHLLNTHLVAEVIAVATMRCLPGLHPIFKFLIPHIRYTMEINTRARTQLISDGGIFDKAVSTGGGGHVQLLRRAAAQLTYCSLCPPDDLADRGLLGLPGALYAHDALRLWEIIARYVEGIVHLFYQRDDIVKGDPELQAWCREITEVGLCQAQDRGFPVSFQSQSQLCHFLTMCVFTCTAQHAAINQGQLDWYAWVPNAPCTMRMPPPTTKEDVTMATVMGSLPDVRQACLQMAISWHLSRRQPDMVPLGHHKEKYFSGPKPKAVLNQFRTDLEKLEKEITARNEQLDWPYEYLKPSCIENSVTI
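Purified human 12hLO (150 nM final) in 25 mM Hepes, 0.01% Triton X-100, pH 7.0 was preincubated 15 min at room temperature with compound. Then 40 uM arachidonic acid was added, 30 min. Hydroperoxide was read by Fe-XO absorbance ratio 573/405 nm.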
Numbers without * were called inactive; ? = inconclusive; · = no result shown; [ ] = another dose, or the depositor's remark. Calls come from the whole dose curve; as a rule, active = well fitted curve in the direction sought with a large enough effect; inconclusive = small, poorly fitted or top-dose-only effect, or another doubt; inactive = no such curve, though single readings can be large; an effect the other way counts as inactive or inconclusive. Potency is the fitted concentration of half-maximal effect.

SMILES	GRP78 ERSR act	VDR inhibitor	G9a block	Sfp PPTase inh	12-LOX inh
S=c1[nH]nc(-c2ccccn2)n1/N=C/c1ccc(-c2ccccc2Cl)o1	4%	-20%	1.1µM*	-6%	?
CNCc1cccc(C(F)(F)F)c1	·	·	·	·	0%[12.5 µM]
C[C@@H]1NC(=O)c2cc([N+](=O)[O-])cc(I)c2NCCCC[C@@H](C(N)=O)NC(=O)[C@H](CCC(=O)O)NC1=O	-1%	?	40µM*	-11%	·
COc1cc(CNCCO)cc(Br)c1OCc1ccccc1Cl	-5%	-11%	·	-3%	?
CC(=O)c1c(C)[nH]c(C2=NNC(=NC(C)(C)C)SC2)c1C	5%	?	32µM*	22µM*	-11%
COC(=O)c1ccccc1NC(=S)N(C)C	-5%	8%	25%[59 µM]	19%	2%
COC/C=C/C1=CC2=CC(=O)C(C)(OC(=O)c3cnc4ccccc4n3)C(=O)C2=CN1C1CCCCC1 (stereo not given)	·	·	40µM*	-15%	·
COc1ccc(/C=C(\C#N)C(=O)Nc2ccccc2C(=O)O)cc1OC(=O)c1ccccc1Cl	·	·	·	·	40µM*
CC1=C(C(=O)Nc2cc(C(=O)N3CCN(c4cccc(C)c4)C(C)C3)ccc2C)SCCO1 (stereo not given)	-2%	-12%	35µM*	6%	0%
O=C(NCc1ccncc1)C(=O)Nc1nccs1	3%	-4%	14µM*	-10%	43%
O=C(Cn1ncc2ccccc2c1=O)NCCc1ccccc1	·	·	·	·	-32%
Cc1ccc(-c2cc(C(=O)OC(C)C(N)=O)c3ccccc3n2)c(C)c1 (stereo not given)	·	·	·	·	-11%
Cc1csc2nc(CSc3ccc(Cl)cc3)cn12	-1%	?	22%[12.7 µM]	-6%	·
COc1cc2c(cc1NS(=O)(=O)c1cccc(C#N)c1)n(C)c(=O)n2C	-1%	6%	10µM*	·	?
Cc1ccc(C(=O)Cn2cnc3c2c(=O)n(C)c(=O)n3C)cc1C	·	·	·	·	-37%
CS(=O)(=O)c1cc([N+](=O)[O-])c(Sc2nc3ccccc3[nH]2)c([N+](=O)[O-])c1	-11%	35µM*	?	13µM*	?
COc1ccccc1-n1cnnc1SCC(=O)NC1CCCC1	1%	-17%	-21%[59 µM]	·	-3%
O=C(COc1ccc(Cl)cc1)NCc1ccc(-c2nn3cnnc3s2)cc1	·	·	·	·	4%
COc1ccc(CNC(=S)N2CCN(S(=O)(=O)c3cccc(F)c3)CC2)cc1	-3%	-12%	·	14%	-8%
COc1cc(/C=C2/C(=O)N(c3ccc(Br)cc3)N=C2C)cc(OC)c1OC	-5%	?	50µM*	?	·
COc1ccc2c(c1)Cc1sc(NC(=O)c3ccccc3)nc1-2	-3%	-20%	?	50µM*	?
CCOC(=O)C1CCN(Cc2ccccn2)CC1	·	·	1.8µM*	?	·
N#Cc1nc(-c2ccco2)oc1N1CCN(CC(=O)N2CCOCC2)CC1	·	·	·	·	-18%
Cc1c(Cl)cccc1Nc1nc(NCCO)c2ccccc2n1	32µM*	5%	79µM*	-21%	?
CCOC(=O)Oc1ccc(/C=C2\N=C(C)OC2=O)cc1	-3%	20µM*	-7%[2.33 µM]	-7%	0%
SMILES	GRP78 ERSR act	VDR inhibitor	G9a block	Sfp PPTase inh	12-LOX inh
COc1ccc(-c2csc(Cc3nnc(N4CCOCC4)n3-c3ccccc3)n2)cc1OC	2%	52%	?	12%	-5%
COc1ccc(C)cc1NC(=O)CCC(=O)Nc1nnc(C2CCCCC2)s1	-4%	-4%	1%	-6%	4%
COc1cc(NC(=O)CN2CCN(Cc3ccc4c(c3)OCO4)CC2)cc(OC)c1	-6%	-13%	2.8µM*	56µM*	?
CN(C1CCS(=O)(=O)C1)S(=O)C12CC3CC(CC(C3)C1)C2 (stereo not given)	-2%	-21%	11µM*	-10%	?
CCN(CCCNC(=O)c1c(C)cc(=O)oc1C)c1ccccc1	-5%	-1%	?	-8%	7%
O=C(CSc1nnc2scc(-c3ccccc3)n12)N1CCN(Cc2ccccc2)CC1	0%	-6%	?	-3%	23%
O=C(c1ccc(F)cc1)N1CCC(Cc2nc(-c3ccc(F)cc3)no2)CC1	·	·	·	·	12%
